Assay [1] can be described thus: rapamycin-like changes in RPL19A-GFP expression – cell-based, S. cerevisiae, multiplex flow cytometry, primary screen (AID 1862; in the data active = percent of DMSO control GFP below about 86%;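 also: lower values mimic rapamycin by blocking the RPL19A rise seen in DMSO cells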). Conditions: S. cerevisiae RPL19A-GFP strain, flow cytometry fluorescence, 3 h; at 10 µM; stronger effect = lower value.
The nature of assay [2]: TOR pathway GLN3 branch reporter MEP2-GFP changes – S. cerevisiae, multiplex flow cytometry, primary screen (AID 1867;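 active = GFP response, as percent of the DMSO control, above the screen-wide mean plus 3 SD, about 139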;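 also: median GFP channel fluorescence of barcode-gated MEP2-GFP cells measured by flow cytometry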). Conditions: S. cerevisiae MEP2-GFP strain, 3 h, at 10 µM, stronger effect = higher value, 100% means same as DMSO wells. (In flow cytometry, cells or beads pass a laser one at a time.)
A short description of assay [3]: TOR pathway RTG branch CIT2 reporter changes – S. cerevisiae, GFP fusion, multiplex flow cytometry, primary screen (AID 1870;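 active = percent response above a set limit, the screen-wide mean plus 3 SD, cut at about 130% in these data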;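 also: barcoded CIT2-GFP strain pooled with four other GFP strains with rapamycin as positive control; median GFP fluorescence per well over plate mean of DMSO wells so 100% = DMSO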). Conditions: S. cerevisiae CIT2-GFP expression, 3 h, at 10 µM, stronger effect = higher value.
A short description of assay [4]: TOR pathway LAP4-GFP level changes – S. cerevisiae, multiplex flow cytometry, primary screen (AID 1873;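 active = GFP signal, as percent of the solvent control, above the screen mean plus 3 SD, about 149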). Conditions: S. cerevisiae LAP4-GFP expression, 3 h, at 10 µM, stronger effect = higher value.
Assay [5] can be described thus: yeast AGP1-GFP level changes, GLN3 branch – cell-based, multiplex flow cytometry, S. cerevisiae, primary screen (AID 1887;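 active = GFP signal above the screen-wide mean plus 3 SD, that is over about 124.5% of the solvent control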;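 also: AGP1-GFP fusion strain of S. cerevisiae within a five-strain barcoded multiplex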). To be noted: 3 h, at 10 µM, stronger effect = higher value.
A short description of assay [6]: reduced mouse 2C T cell binding to pMHC/ICAM-1 vesicles – MLPCN validation set, flow cytometry, LFA-1/ICAM-1 modulator project, pilot screen (AID 2523;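 active = response below a set limit, under 55% cells CD8-positive and vesicle-bound, and CD8 cells' 90th-percentile brightness under 279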;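 as to vesicle binding response: mean PE anti-B7-1 fluorescence of CD8+ cells relative to row control; 100% = QL9-loaded vesicles with DMSO vehicle in the same plate row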). Conditions: 2C mouse CD8+ T cells, at 7 µM, stronger effect = lower value; double positive events: measured here: CD8+/vesicle+ event percentage.
Assay [7] deals with Integrin beta-1 (Homo sapiens) + Integrin alpha-4 (Homo sapiens) (UniProt P13612+P05556). Put plainly: alpha4beta1 integrin LIBS antibody binding reduction – U937 cells, HUTS-21 mAb, flow cytometry, validation set, VLA-4 allosteric modulator project, pilot screen (AID 2674;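 active = inhibition above 50%, about 3 SD of the validation set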;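 also: antibody binding induced by the VLA-4 ligand LDV present at three times its Kd; 0% = LDV ligand with antibody and no compound and 100% = antibody without LDV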). Conditions: HUTS-21 LIBS mAb binding, at 6.7 µM, stronger effect = higher value, binding induced by LDV ligand.
Sequence of Integrin beta-1 (Homo sapiens) + Integrin alpha-4 (Homo sapiens) (P05556 whole entry, looked up): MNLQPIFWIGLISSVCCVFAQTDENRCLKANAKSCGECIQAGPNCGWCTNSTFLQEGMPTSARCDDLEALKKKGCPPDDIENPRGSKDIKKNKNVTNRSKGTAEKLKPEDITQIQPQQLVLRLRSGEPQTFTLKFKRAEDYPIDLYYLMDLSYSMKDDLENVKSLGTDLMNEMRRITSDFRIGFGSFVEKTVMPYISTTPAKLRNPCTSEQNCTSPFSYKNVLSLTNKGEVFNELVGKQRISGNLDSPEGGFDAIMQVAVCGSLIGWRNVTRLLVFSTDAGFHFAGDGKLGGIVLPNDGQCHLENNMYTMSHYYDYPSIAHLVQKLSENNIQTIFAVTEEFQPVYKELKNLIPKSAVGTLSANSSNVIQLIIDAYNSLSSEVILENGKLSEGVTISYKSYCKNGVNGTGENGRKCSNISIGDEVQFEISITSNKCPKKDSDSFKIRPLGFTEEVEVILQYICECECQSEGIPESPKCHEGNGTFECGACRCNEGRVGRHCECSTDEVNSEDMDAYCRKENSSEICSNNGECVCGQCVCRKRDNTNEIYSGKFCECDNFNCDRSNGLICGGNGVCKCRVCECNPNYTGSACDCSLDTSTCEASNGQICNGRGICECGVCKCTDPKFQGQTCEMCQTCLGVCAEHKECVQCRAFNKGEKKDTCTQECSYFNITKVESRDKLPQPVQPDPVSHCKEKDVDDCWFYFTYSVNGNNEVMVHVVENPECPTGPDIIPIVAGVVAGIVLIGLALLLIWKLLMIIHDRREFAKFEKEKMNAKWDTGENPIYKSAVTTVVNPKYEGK
Sequence of Integrin beta-1 (Homo sapiens) + Integrin alpha-4 (Homo sapiens) (P13612 whole entry, looked up): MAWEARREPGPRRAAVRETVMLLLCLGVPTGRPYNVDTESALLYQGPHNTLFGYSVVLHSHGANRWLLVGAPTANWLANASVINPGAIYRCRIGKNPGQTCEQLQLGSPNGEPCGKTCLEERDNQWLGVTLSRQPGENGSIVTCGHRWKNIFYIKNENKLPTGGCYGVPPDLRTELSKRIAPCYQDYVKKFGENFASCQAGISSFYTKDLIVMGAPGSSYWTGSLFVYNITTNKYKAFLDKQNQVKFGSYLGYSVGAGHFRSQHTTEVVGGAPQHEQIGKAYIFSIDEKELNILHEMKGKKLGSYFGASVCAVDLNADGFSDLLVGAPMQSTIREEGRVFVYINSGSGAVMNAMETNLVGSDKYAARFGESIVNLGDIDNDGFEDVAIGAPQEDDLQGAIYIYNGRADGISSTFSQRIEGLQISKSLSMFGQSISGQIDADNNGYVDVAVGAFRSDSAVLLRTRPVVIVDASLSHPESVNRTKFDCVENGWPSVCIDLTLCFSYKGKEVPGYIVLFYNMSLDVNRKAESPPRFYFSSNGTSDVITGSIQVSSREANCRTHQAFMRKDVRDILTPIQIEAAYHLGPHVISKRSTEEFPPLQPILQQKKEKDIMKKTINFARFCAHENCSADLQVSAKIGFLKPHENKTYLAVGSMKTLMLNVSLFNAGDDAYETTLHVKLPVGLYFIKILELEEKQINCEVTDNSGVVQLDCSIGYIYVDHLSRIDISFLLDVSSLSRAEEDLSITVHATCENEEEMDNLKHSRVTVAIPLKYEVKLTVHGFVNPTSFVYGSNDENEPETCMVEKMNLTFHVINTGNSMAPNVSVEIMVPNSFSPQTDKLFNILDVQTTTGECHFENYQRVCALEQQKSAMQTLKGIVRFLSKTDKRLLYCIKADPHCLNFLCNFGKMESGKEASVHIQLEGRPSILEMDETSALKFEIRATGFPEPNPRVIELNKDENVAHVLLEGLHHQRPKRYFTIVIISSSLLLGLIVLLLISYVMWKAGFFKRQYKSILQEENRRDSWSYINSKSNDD
A short description of assay [8]: calorie-restriction mimetic ROS inhibitors, yeast – validation compound set, pilot screen (AID 2706;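 active = superoxide response below 65% of plate, a cut near 3 SD across the whole screen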;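 also: yeast exposed to compound for one week at 30 degrees C before staining; 100% = mean of all compound wells on the same plate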). To be noted: S. cerevisiae aging, superoxide DHE fluorescence; at 10 µM; stronger effect = lower value.
Assay [9] deals with Beta-adrenergic receptor kinase 1 (Homo sapiens) (UniProt P25098). The experiment in a line: GRK2 binders displacing RNA aptamer, biochemical, validation, human GRK2, bead flow cytometry (AID 488806;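 active = aptamer binding inhibition above 30%, about 3 SD of noise from non-fluorescent compounds; inactive = inhibition at or below 30%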). Conditions: bead-bound GRK2, FAM-aptamer displacement, at 10 µM, stronger effect = higher value.
Sequence of Beta-adrenergic receptor kinase 1 (Homo sapiens) (P25098 whole entry, looked up): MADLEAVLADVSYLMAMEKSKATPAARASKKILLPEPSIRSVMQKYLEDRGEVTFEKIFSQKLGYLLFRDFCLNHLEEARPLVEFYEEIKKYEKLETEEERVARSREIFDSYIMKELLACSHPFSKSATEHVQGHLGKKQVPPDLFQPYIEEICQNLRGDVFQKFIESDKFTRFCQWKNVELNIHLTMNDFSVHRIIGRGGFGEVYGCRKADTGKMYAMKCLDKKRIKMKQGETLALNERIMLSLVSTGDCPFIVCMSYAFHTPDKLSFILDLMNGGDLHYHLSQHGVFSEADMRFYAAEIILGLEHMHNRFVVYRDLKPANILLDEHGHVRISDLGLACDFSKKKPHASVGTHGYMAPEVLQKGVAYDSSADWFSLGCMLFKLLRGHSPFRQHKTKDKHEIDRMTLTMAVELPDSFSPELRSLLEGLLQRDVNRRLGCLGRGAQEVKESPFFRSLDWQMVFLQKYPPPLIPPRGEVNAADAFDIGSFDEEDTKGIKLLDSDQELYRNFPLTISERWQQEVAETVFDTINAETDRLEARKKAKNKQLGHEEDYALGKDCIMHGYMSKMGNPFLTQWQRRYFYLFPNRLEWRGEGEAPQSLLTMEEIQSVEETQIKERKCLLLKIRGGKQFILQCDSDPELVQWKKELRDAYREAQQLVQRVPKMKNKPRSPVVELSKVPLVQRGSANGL
Assay [10] deals with Beta-2 adrenergic receptor (Homo sapiens) (UniProt P07550). The experiment in a line: agonist-induced loss of surface beta2AR – cell-based, FAP fluorogen, flow cytometry, validation set, pilot screen (AID 504459;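 active = percent response above 42, roughly 3 SD of non-fluorescent test compounds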;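 also: agonist-driven loss of surface beta2AR via internalization measured by FAP dye flow cytometry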). To be noted: Am2.2-beta2AR cells, at 10 µM, stronger effect = higher value.
Sequence of Beta-2 adrenergic receptor (Homo sapiens) (P07550 whole entry, looked up): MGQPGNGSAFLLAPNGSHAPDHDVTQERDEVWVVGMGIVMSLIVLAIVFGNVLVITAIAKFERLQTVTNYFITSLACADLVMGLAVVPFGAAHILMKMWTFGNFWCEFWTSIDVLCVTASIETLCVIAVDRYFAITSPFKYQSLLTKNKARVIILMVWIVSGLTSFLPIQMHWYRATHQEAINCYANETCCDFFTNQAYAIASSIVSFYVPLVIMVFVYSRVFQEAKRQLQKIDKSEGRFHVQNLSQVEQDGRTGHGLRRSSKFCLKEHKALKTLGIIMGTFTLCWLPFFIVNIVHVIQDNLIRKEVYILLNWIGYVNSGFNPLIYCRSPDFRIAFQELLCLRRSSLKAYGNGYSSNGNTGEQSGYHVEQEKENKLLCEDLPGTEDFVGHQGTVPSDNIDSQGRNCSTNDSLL
For assay [11], the target named is AP-2 complex subunit beta (Homo sapiens) (UniProt P63010). Put plainly: beta-arrestin/AP2 interaction blockers – biochemical, validation set, GST-AP2 beads, flow cytometry, pilot screen (AID 504541;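 active = inhibition above 54%, about 3 SD of non-fluorescent compounds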;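 also: AP2 carries R879A mutation and is captured from E. coli lysate; bead-bound FITC arrestin peptide fluorescence measuring arrestin peptide binding to AP2; 0% = DMSO wells and 100% = excess unlabeled arrestin peptide control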). Conditions: FITC arrestin peptide, at 10 µM, stronger effect = higher value, AP2 beta2 appendage fragment, R879A mutant.
Sequence of AP-2 complex subunit beta (Homo sapiens) (P63010 whole entry, looked up, the tested form may be a part, one chain of several): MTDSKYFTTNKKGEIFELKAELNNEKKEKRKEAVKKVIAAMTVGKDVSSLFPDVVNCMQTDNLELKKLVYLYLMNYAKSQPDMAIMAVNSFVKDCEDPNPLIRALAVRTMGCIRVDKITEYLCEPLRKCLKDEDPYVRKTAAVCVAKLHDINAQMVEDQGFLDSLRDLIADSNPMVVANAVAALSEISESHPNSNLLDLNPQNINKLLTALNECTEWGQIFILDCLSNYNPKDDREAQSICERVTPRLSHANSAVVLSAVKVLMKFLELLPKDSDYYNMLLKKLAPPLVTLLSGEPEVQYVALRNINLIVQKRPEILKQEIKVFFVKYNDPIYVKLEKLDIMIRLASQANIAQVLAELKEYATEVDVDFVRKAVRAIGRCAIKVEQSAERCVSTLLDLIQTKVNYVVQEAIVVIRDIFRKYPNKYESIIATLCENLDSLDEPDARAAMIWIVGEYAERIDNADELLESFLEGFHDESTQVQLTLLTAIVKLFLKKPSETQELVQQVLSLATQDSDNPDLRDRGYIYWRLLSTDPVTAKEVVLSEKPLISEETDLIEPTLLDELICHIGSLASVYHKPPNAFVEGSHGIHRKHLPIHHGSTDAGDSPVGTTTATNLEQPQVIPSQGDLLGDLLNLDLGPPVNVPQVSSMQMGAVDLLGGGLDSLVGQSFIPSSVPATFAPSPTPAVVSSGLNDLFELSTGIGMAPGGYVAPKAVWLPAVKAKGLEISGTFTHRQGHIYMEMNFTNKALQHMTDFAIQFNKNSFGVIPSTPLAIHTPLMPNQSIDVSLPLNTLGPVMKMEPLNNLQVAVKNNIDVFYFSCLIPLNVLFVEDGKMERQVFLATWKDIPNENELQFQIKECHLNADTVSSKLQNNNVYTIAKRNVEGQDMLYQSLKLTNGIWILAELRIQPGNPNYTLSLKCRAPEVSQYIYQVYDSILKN
The nature of assay [12]: cytosolic pH regulators acting via V-ATPase – S. cerevisiae, pHLuorin, HTS validation (AID 504600; in the data active = response above about 15%;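 also: plate controls were DMSO for no effect and reference compound for full effect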). To be noted: V-ATPase proton transport, at 10 µM, stronger effect = higher value.
Assay [13] deals with anti-desmoglein-3 scFv antibody binding to human DSG3. The experiment in a line: blockers of pathogenic pemphigus antibody–desmoglein-3 binding – biochemical, validation compound set, bead-based, flow cytometry, pilot screen (AID 588368;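 active = binding below the plate cutoff, the plate median minus 3 SD, with a reading above zero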;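 also: signal is the median channel fluorescence of bead-bound GFP antibody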). To be noted: Protein G beads, DSG3-Fc, scFv-GFP binding, at 10 µM, stronger effect = lower value.
Assay [14] in a line: Nile Red efflux blockade in pump-expressing yeast – validation compound set, multiplex, phenotypic, pilot screen (AID 588506;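 active = efflux inhibition above 0.42, the validation set average plus 4 SD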;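 also: Nile Red retained in cells so higher fluorescence means more efflux inhibition; 0 = negative control wells and 1 = enniatin B 25 µM full block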). Conditions: S. cerevisiae pump-expressing triplex, Nile Red efflux flow cytometry; at 10 µM; stronger effect = higher value; the pumps come from Candida albicans.
For assay [15], the target named is ATP-binding cassette sub-family B member 6 (Homo sapiens) (UniProt Q9NP58). The experiment in a line: blockers of ABCB6-driven porphyrin uptake – K562-ABCB6 cells, flow cytometry, validation set, pilot screen (AID 588550;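 active = inhibition above the screen-wide mean plus 3 SD, about 51%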;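 also: 0% = DMSO wells and 100% = benzethonium chloride 70 µM positive control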). To be noted: K562-ABCB6 porphyrin accumulation, 1 h, at 10 µM, stronger effect = higher value.
Sequence of ATP-binding cassette sub-family B member 6 (Homo sapiens) (Q9NP58 whole entry, looked up): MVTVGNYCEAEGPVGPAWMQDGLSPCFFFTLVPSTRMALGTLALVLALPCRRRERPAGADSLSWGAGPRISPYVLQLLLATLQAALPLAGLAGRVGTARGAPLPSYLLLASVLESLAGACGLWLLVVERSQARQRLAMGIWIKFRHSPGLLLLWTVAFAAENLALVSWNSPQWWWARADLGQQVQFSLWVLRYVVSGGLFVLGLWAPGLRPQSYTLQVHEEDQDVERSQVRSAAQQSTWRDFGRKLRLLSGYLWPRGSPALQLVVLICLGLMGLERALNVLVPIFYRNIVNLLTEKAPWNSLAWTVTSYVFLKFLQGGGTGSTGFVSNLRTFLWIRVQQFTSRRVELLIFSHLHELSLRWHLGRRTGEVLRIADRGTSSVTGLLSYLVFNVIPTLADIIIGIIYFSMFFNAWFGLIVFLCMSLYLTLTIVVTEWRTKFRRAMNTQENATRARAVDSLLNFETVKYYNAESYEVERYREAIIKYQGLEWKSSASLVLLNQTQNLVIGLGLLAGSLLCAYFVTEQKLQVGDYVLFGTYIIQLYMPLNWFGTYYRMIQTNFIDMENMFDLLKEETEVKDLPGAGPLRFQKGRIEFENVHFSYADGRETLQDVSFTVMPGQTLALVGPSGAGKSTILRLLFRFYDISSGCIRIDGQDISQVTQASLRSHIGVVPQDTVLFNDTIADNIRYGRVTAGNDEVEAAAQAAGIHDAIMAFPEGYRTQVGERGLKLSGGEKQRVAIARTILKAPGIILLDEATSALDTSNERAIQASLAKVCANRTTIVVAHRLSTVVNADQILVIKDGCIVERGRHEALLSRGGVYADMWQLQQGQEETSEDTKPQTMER
Assay [16] can be described thus: AML differentiation inducers, ER-HoxA9 marrow cells – cell-based, GFP/MAC1 double positive, flow cytometry, validation set, primary screen (AID 588685).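 Also: compound exposure lasts four days before antibody staining and flow analysis; 0% = DMSO wells and 100% = 5 µM fulvestrant positive control.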 To be noted: stronger effect = higher value, normalized: vehicle 0, fulvestrant 100.

Inconclusive results are not listed. The source made the active and inactive calls.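 The calls were made as follows, unless noted: active = differentiation response of at least 50%, scaled between solvent and reference control, from cells with both markers; inactive = the rest.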

As usually defined, the inhibition is the drop in the measured response relative to a control, in per cent. As to `COC(=O)C1=CN(Cc2cccs2)C=C(C(=O)OC)C1c1cccc(Cl)c1`, the percent of DMSO control GFP in assay [1] is 103% (inactive). Moreover, the GFP response vs DMSO in assay [2] is 107% (inactive); in assay [4], 92.3% (inactive). The percent response of DMSO control in assay [3] was 98.2% (inactive). Further, the GFP response, % of DMSO in [5] is 97.2% (inactive). In addition, the double positive events in assay [6] came to 61.5%. For the same compound, the vesicle binding response in assay [6] is 186% (inactive). Further, the inhibition in assay [7] was 14% (inactive); in assay [11], 2.7% (inactive); in [15], 6% (inactive). Also, in [8], the superoxide response (% of plate) was 103% (inactive). Moreover, the aptamer binding inhibition in assay [9] is 5% (inactive). Moreover, the response was 9.92% (inactive) in assay [10] and -0.61% (inactive) in assay [12]. Further, in assay [13], the binding (% of control) was 99.5% (inactive). The efflux inhibition (fraction of control) in assay [14] is 0.26 (inactive). Besides, the differentiation response in assay [16] is 6.49% (inactive).
With `O=C(NC(Nc1ccccn1)C(Cl)(Cl)Cl)c1ccccc1` (stereo not drawn), the percent of DMSO control GFP in [1] is 100% (inactive). Further, the GFP response vs DMSO was 102% (inactive) in [2] and 103% (inactive) in [4]. For the same compound, the percent response of DMSO control in assay [3] is 103% (inactive). For the same compound, the GFP response, % of DMSO in assay [5] is 102% (inactive). Further, the double positive events in assay [6] was determined as 58.7%. Moreover, the vesicle binding response in [6] is 157% (inactive). Moreover, the inhibition in assay [7] was -13.2% (inactive); in [11] it was -6.1% (inactive); in assay [15], -8% (inactive). Besides, the superoxide response (% of plate) in assay [8] is 91.6% (inactive). Moreover, the aptamer binding inhibition in [9] is -1% (inactive). Besides, the response in [10] is 1.87% (inactive); in assay [12], -1.51% (inactive). Besides, the binding (% of control) in assay [13] was 99.8% (inactive). Besides, in assay [14], the efflux inhibition (fraction of control) is 0.25 (inactive). Further, the differentiation response in assay [16] is -10.4% (inactive).
For the compound `O=C(O)CCn1cnc2ccccc2c1=O`, in [1], the percent of DMSO control GFP was 97.8% (inactive). Also, the figures for the GFP response vs DMSO in [2] and in [4] were 113% (inactive) and 111% (inactive), respectively. In assay [3], the percent response of DMSO control is 93.9% (inactive). Also, in assay [5], the GFP response, % of DMSO is 97.4% (inactive). The same compound came in with a double positive events in assay [6] of 58.8%. Moreover, the vesicle binding response in assay [6] was 172% (inactive). Also, the inhibition in assay [7] is 9.13% (inactive); in [11], -3.21% (inactive); in [15], 7% (inactive). In addition, the superoxide response (% of plate) in assay [8] was 101% (inactive). Also, in assay [9], the aptamer binding inhibition was 4% (inactive). Moreover, the response in assay [10] is -1.18% (inactive); in [12], 5.74% (inactive). The binding (% of control) in assay [13] was 101% (inactive). The efflux inhibition (fraction of control) in assay [14] is -0.28 (inactive). Further, in assay [16], the differentiation response is -8.8% (inactive).
Consider `CC1=C/C(=N\N=C2\NC(=O)C(CC(=O)Nc3ccccc3F)S2)CC(C)(C)C1` (stereo not drawn), for which the percent of DMSO control GFP in [1] is 94.2% (inactive). For the same compound, the results for the GFP response vs DMSO in assay [2] and in [4] were 125% (inactive) and 83.1% (inactive), respectively. Besides, in [3], the percent response of DMSO control was 86% (inactive). Moreover, the GFP response, % of DMSO in [5] was 95.2% (inactive). The compound also had a double positive events in assay [6] of 58%. Also, the vesicle binding response in [6] is 104% (inactive). Also, the inhibition was 12.3% (inactive) in [7], -7.65% (inactive) in [11] and 11% (inactive) in [15]. In assay [8], the superoxide response (% of plate) is 96.1% (inactive). Moreover, in [9], the aptamer binding inhibition was 8% (inactive). Besides, the response in [10] is -1.66% (inactive); in assay [12], 1.96% (inactive). Moreover, the binding (% of control) in assay [13] is 102% (inactive). Besides, in assay [14], the efflux inhibition (fraction of control) was -0.2 (inactive). Besides, the differentiation response in [16] was 4.09% (inactive).

The values are drawn from PubChem BioAssay.
